From the antibiotic and cytotoxicity screens of Wong et al. (2023)
Hit rate of the full screen: of about 39,000 compounds, about 3,300 (8.5%) were called active. This is one part of a sample in which actives are shown more often than they occur.

Tested on: HepG2
Assay: cytotoxicity call (relative viability < 0.9)
Conditions: 10 µM

Row | Compound | cytotoxicity call
1 | CC(C)NC(=O)N(C)C[C@H]1OCCCC[C@@H](C)Oc2ccc(NC(=O)Nc3ccc(C(F)(F)F)cc3)cc2C(=O)N([C@@H](C)CO)C[C@H]1C | inactive
2 | NC(=O)c1ccc([N+](=O)[O-])cc1Cl | inactive
3 | C[C@@H]1CCCCO[C@@H](CN(C)S(=O)(=O)c2ccc(F)cc2)[C@H](C)CN([C@@H](C)CO)C(=O)c2cc(NC(=O)Cc3ccccc3)ccc2O1 | inactive
4 | C[C@@H]1CN([C@@H](C)CO)C(=O)c2cc(NS(=O)(=O)c3ccc(Cl)cc3)ccc2O[C@@H](C)CCCCO[C@H]1CN(C)Cc1ccc(C(F)(F)F)cc1 | active
5 | C[C@@H]1CN([C@@H](C)CO)C(=O)c2cc(NS(=O)(=O)c3ccccc3)ccc2O[C@@H](C)CCCCO[C@@H]1CN(C)Cc1ccc(C(F)(F)F)cc1 | inactive
6 | O[C@@H]1[C@@H](O)[C@H](OC/C=C/c2ccccc2)O[C@H](CO[C@@H]2OC[C@@H](O)[C@@H](O)[C@@H]2O)[C@H]1O | inactive
7 | O=C(Nc1ccc2c(c1)[C@@H]1C[C@@H](CC(=O)N3CCc4ccccc4C3)O[C@@H](CO)[C@@H]1O2)C1CCOCC1 | inactive
8 | NC(=O)NCC#Cc1ccc2c(c1)[C@]1(C(=O)N2)[C@H](C(=O)N2CCN(c3ncccn3)CC2)[C@H]2C(=O)O[C@H](c3ccccc3)[C@H](c3ccccc3)N2[C@@H]1c1ccccc1OCCO | inactive
9 | C[C@@H]1CN([C@H](C)CO)C(=O)c2ccccc2-c2ccccc2CO[C@H]1CN(C)C(=O)Nc1ccc(-c2ccccc2)cc1 | active
10 | C[C@@H]1CN([C@H](C)CO)C(=O)c2cccc(N(C)C)c2O[C@@H]1CN(C)S(C)(=O)=O | inactive
11 | C[C@@H]1CCCCO[C@@H](CN(C)C(=O)Nc2ccc(C(F)(F)F)cc2)[C@H](C)CN([C@@H](C)CO)C(=O)c2cc(NC(=O)CCC(F)(F)F)ccc2O1 | inactive
12 | COc1ccc(CN(C)C[C@H]2Oc3c(NC(=O)c4ccc(-c5nccs5)cc4)cccc3C(=O)N([C@@H](C)CO)C[C@H]2C)cc1 | inactive
13 | CC(=O)NCCCC[C@@H]1NC(=O)[C@@H]2C[C@H](C(=O)NCCCCCNC(=O)CS)[C@H](c3cccc(OCCO)c3)N2C1=O | inactive
14 | Cc1cccnc1[C@@H](NC(=O)C1CCN(Cc2ccc(Cl)c(Cl)c2)CC1)c1ccc(Cl)cc1 | active
15 | Cc1ccc(S(=O)(=O)N(C)C[C@@H]2OCCCC[C@@H](C)Oc3ccc(NC(=O)Nc4ccccc4)cc3C(=O)N([C@@H](C)CO)C[C@H]2C)cc1 | active
16 | COc1ccc(NC(=O)N(C)C[C@H]2Oc3c(NC(=O)c4ccc(-c5nccs5)cc4)cccc3C(=O)N([C@@H](C)CO)C[C@@H]2C)cc1 | inactive
17 | Cc1ccc(S(=O)(=O)Nc2ccc3c(c2)C(=O)N([C@H](C)CO)C[C@H](C)[C@H](CN(C)Cc2ccc(Oc4ccccc4)cc2)O3)cc1 | inactive
